Assay results taken from PubChem BioAssay (Tox21).
Values without a mark were called inactive. Results filed as inconclusive are left out. Where a call stands in place of a potency, no number is given. Active and inactive are the calls of the source. Unless noted, calls come from the whole dose curve.

Key:
[1] = Nuclear factor erythroid 2-related factor 2/antioxidant responsive element (Nrf2/ARE) small molecule agonists: luciferase reporter gene qHTS assay in human keratinocytes (AID 1919969); note: nearly all actives have a fitted effect of over 35% in size; note: potency is the fitted concentration of half-maximal effect
[2] = biological target: Gonadotropin-releasing hormone receptor (Homo sapiens) (UniProt P30968); experiment: Human gonadotropin-releasing hormone receptor (GnRHR) small molecule agonists, calcium flux assay in GnRHR-HEK293 cells (AID 1920063); note: nearly all actives have a fitted effect of over 35% in size
Sequence of Gonadotropin-releasing hormone receptor (Homo sapiens) (P30968 whole entry, looked up): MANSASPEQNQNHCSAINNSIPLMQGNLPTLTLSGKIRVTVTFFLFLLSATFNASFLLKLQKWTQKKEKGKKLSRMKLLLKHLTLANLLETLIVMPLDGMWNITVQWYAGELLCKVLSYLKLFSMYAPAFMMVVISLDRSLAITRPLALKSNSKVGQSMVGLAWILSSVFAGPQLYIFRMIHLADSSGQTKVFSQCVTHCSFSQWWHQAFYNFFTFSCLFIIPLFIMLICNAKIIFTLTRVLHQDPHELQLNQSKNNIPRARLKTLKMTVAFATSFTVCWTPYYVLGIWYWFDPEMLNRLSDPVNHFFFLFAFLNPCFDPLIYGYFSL
Method in brief: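 Fluorescence kinetics (480 nm excitation, 540 nm emission; 3 min, 1 s steps) report calcium mobilisation in human GnRHR-HEK293 cells in agonist mode. Dye incubation: 1 h, 37 C.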

[3] = biological target: KiSS-1 receptor (Homo sapiens) (UniProt Q969F8); experiment: Human kisspeptin (KISS1R) small molecule agonists, calcium flux assay in KISS1R-HEK293 cells (AID 1920064; active = well fitted activation curve with a large enough effect in the repeat runs)
Sequence of KiSS-1 receptor (Homo sapiens) (Q969F8 whole entry, looked up): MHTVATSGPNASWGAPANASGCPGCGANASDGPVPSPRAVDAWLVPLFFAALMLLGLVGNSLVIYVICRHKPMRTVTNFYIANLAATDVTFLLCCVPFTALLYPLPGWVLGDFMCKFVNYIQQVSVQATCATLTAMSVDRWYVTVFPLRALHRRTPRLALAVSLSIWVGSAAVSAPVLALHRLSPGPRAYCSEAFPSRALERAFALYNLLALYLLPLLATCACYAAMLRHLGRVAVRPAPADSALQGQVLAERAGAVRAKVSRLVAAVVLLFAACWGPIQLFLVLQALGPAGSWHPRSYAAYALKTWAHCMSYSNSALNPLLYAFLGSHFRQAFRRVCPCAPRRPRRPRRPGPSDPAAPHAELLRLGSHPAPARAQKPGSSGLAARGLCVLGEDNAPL
Method in brief: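 Measures KISS1R agonism through calcium-sensitive dye fluorescence in stably transfected HEK293 cells, read for 3 min after pin-tool compound delivery; 15-point titrations in triplicate.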

[4] = G protein-coupled receptor (GPCR) small molecule agonists, calcium flux assay: HEK293 wild type cell line counter screen (AID 1920065)
Method in brief: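 Readout: fluorescence at 480 nm excitation/540 nm emission, sampled at 1 s intervals for 3 min. Cells had been cultured 18 h, then dye-loaded 1 h at 37 C before compound or ATP addition.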

[5] = p53 small molecule agonists, cell-based qHTS assay with rat liver microsomes (AID 1963578)
Method in brief: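 Fluorescence from a beta-lactamase reporter under a p53 response element was measured after cells had been incubated 16 h at 37 C with test compound and rat liver microsomes plus NADPH (0.5 mg/mL final each).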

[6] = p53 small molecule agonists, cell-based qHTS assay with human liver microsomes: qHTS cell viability counter screen (AID 1963579); note: nearly all actives have a fitted effect of over 45% in size
Method in brief: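 Seed p53RE-bla cells at 4,000 per well; incubate 5 h at 37 C; add compound, human liver microsomes and NADPH; incubate 16 h at 37 C; add CellTiter-Glo; after 30 min at room temperature, read luminescence.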

[7] = p53 small molecule agonists, cell-based qHTS assay with rat liver microsomes: qHTS cell viability counter screen (AID 1963580); note: nearly all actives have a fitted effect of over 45% in size
Method in brief: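 HCT-116 p53RE-bla, 4,000 cells/well, 5 h pre-incubation; cpd + rat liver microsomes 0.5 mg/mL + NADPH 0.5 mg/mL (final); 16 h, 37 C; CellTiter-Glo, 30 min RT; luminescence.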

[8] = p53 small molecule agonists, cell-based qHTS assay: qHTS cell viability counter screen (AID 1963581); note: nearly all actives have a fitted effect of over 45% in size
Method in brief: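 In the same plates used for the p53 bla reporter, HCT-116 cells given compounds for 16 h at 37 C received CellTiter-Glo; luminescence was recorded 30 min later at room temperature.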

[9] = p53 small molecule agonists, cell-based qHTS assay (AID 1963582; active = well fitted activation curve with a large enough effect in the signal ratio in the repeat runs, not every such curve was filed as active; the % refers to the signal ratio)
Method in brief: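 Compounds are pin-transferred in DMSO onto p53RE-bla cells and incubated 16 h at 37 C. The B/G FRET beta-lactamase substrate is then applied for 2 h at RT and fluorescence recorded.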

[10] = biological target: 5-hydroxytryptamine receptor 2A (Homo sapiens) (UniProt P28223); experiment: 5-hydroxytryptamine receptor 2A (HTR2A) small molecule antagonists, cell-based qHTS assay (AID 1963586); note: nearly all actives have a fitted effect of over 45% in size
Sequence of 5-hydroxytryptamine receptor 2A (Homo sapiens) (P28223 whole entry, looked up): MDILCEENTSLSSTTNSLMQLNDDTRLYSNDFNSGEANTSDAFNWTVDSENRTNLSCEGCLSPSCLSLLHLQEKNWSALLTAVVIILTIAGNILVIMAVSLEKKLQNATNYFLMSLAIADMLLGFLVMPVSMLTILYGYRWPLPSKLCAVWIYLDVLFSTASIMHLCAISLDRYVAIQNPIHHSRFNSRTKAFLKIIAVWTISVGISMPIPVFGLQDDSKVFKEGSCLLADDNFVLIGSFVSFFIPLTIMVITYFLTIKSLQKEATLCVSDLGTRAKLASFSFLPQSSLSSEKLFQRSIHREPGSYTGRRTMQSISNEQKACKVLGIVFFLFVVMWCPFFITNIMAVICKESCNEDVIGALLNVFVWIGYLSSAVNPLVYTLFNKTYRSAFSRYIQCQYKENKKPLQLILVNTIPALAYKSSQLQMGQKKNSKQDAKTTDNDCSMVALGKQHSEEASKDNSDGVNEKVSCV
Method in brief: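 Antagonist-mode intracellular calcium assay: DOI (4 nM) added after 5 min compound pre-incubation at room temperature to dye-loaded HTR2A-CHO cells. Fluorescence followed for 3 min, sampled every second.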

[11] = biological target: 5-hydroxytryptamine receptor 2A (Homo sapiens) (UniProt P28223); experiment: 5-hydroxytryptamine receptor 2A (HTR2A) small molecule agonists, cell-based qHTS assay (AID 1963587); note: nearly all actives have a fitted effect of over 30% in size
Method in brief: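 Kinetic calcium-flux fluorescence (2 min, 1 sec intervals) after compound addition in agonist mode. HTR2A-CHO cells were cultured 18 h, then dye-loaded 1 h at 37 C.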

[12] = biological target: Muscarinic acetylcholine receptor M1 (Homo sapiens) (UniProt P11229); experiment: Cholinergic receptor muscarinic 1 (CHRM1) small molecule agonists, cell-based qHTS assay (AID 1963589); note: nearly all actives have a fitted effect of over 35% in size
Sequence of Muscarinic acetylcholine receptor M1 (Homo sapiens) (P11229 whole entry, looked up): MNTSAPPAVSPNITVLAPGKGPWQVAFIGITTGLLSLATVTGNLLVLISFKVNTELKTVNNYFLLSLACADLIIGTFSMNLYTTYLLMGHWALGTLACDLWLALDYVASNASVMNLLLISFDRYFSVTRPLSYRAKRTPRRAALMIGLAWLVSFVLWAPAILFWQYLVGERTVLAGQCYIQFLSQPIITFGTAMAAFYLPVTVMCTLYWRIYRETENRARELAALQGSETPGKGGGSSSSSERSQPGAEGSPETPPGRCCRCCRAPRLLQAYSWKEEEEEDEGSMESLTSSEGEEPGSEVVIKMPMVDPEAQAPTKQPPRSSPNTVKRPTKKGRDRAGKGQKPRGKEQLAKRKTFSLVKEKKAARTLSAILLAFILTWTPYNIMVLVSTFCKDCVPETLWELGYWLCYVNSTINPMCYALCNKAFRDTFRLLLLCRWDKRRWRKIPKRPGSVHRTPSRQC
Method in brief: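 Each compound was tested at 15 concentrations across three independent runs on dye-loaded CHO cells stably expressing human CHRM1, reading intracellular calcium fluorescence kinetically at 1 sec intervals.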

[13] = cAMP Responsive Elements (CRE) small molecule agonists, cell-based qHTS assay (AID 1963590)
Method in brief: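 Cell line: CRE-bla HEK 293T; medium DMEM/10% dialyzed FBS/0.1 mM NEAA/1 mM pyruvate/25 mM HEPES; 3 h compound exposure; beta-lactamase FRET readout after 2 h substrate loading at RT.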

[14] = cAMP Responsive Elements (CRE) small molecule antagonists, cell-based qHTS assay (AID 1963591; active = well fitted inhibition curve with a large enough effect in the signal ratio in the repeat runs, not every such curve was filed as active; the % refers to the signal ratio)
Method in brief: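 Inhibition of NKH477-driven (0.25 uM final) CRE-beta-lactamase signal in HEK293T cells, 3 h compound exposure at 37 °C, detected by FRET substrate fluorescence.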

[15] = biological target: Beta-2 adrenergic receptor (Homo sapiens) (UniProt P07550); experiment: Adrenergic beta2 receptor (ADRB2) small molecule antagonists, cell-based qHTS assay (AID 1963592); note: series mostly up to about 92 µM; nearly all actives have a fitted effect of over 50% in size
Sequence of Beta-2 adrenergic receptor (Homo sapiens) (P07550 whole entry, looked up): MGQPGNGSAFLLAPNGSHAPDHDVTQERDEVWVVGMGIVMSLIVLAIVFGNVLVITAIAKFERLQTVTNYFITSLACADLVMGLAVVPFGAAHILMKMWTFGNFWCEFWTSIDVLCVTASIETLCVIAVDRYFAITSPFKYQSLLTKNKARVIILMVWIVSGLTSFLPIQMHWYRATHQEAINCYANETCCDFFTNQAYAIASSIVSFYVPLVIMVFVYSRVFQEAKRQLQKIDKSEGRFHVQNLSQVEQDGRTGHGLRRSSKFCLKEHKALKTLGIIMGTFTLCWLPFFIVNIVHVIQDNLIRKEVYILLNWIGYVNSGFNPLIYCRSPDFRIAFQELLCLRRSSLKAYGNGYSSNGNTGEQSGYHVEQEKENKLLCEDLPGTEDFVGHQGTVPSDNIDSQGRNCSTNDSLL
Method in brief: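 Cells (CHO, stable ADRB2 overexpression) incubated 18-20hr at 37C; compounds added from DMSO; agonist mix (1nM isoproterenol, 100uM IBMX, 25uM Ro-20-1724) added; 0.5hr RT; d2-cAMP and anti-cAMP-cryptate added; 1hr RT; 665/615 nm read.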

[16] = biological target: Beta-2 adrenergic receptor (Homo sapiens) (UniProt P07550); experiment: Adrenergic beta2 receptor (ADRB2) small molecule agonists, cell-based qHTS assay (AID 1963593);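 note: CHO cells stably overexpressing human ADRB2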
Method in brief: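 CHO cells stably over-expressing ADRB2 were plated overnight at 37C, then dosed with compounds plus a stimulation mix containing 100uM IBMX and 25uM Ro-20-1724 for 0.5hr at room temperature. cAMP was measured by HTRF competition, 1hr.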

[17] = biological target: D(2) dopamine receptor (Homo sapiens) (UniProt P14416); experiment: Dopamine D2 receptor (DRD2) small molecule agonists, cell-based qHTS assay (AID 1963594); note: nearly all actives have a fitted effect of over 35% in size
Sequence of D(2) dopamine receptor (Homo sapiens) (P14416 whole entry, looked up): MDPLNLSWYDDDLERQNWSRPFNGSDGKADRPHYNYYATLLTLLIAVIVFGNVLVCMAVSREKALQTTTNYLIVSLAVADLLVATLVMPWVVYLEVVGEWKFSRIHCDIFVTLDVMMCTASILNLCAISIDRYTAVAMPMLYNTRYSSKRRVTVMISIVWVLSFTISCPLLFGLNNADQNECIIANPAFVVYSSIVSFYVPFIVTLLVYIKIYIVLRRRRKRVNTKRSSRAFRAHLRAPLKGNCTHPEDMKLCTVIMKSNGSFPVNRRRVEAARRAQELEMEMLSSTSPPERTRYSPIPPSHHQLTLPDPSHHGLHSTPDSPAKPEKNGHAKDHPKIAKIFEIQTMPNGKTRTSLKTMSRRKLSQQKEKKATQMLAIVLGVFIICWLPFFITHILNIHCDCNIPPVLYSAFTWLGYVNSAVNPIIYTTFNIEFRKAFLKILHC
Method in brief: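 cAMP accumulation in DRD2-HEK293 cells measured by HTRF after 1 h detection; compounds added 10 min before NKH477 (200nM […]) forskolin-analogue stimulation, 30 min at room temperature, with Ro20-1724 present at 0.1 mM final.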

[18] = biological target: D(2) dopamine receptor (Homo sapiens) (UniProt P14416); experiment: Dopamine D2 receptor (DRD2) small molecule antagonists, cell-based qHTS assay (AID 1963595; active = well fitted inhibition curve with a large enough effect in the signal ratio in the repeat runs, with a control signal flat; the % refers to the signal ratio)
Method in brief: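 Cells were plated and grown for 24 h at 37 °C. Ro20-1724 (0.1 mM final) went in first, then compound for 10 min. NKH477 (200 nM) with quinpirole (12 nM) followed for 30 min at RT, then HTRF detection reagents for 1 h.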

[19] = p53 small molecule agonists, cell-based qHTS assay with human liver microsomes (AID 1963577)
Method in brief: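 Cells carrying a p53-responsive bla reporter were rested 5 h (37 C, 5% CO2) before compound transfer. Human liver microsomes plus NADPH, 0.5 mg/mL final apiece, supplied metabolism during the 16 h 37 C exposure.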

[20] = biological target: Muscarinic acetylcholine receptor M1 (Homo sapiens) (UniProt P11229); experiment: Cholinergic receptor muscarinic 1 (CHRM1) small molecule antagonists, cell-based qHTS assay (AID 1963588); note: nearly all actives have a fitted effect of over 40% in size
Method in brief: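 CHRM1-CHO calcium-flux assay, antagonist mode. Cells were seeded 18 h, dye-loaded 1 h at 37 C and given compound for 5 min at RT, then acetylcholine was added at 50nM. FDSS fluorescence was read 3 min; 15 concentrations, three runs.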

CCN(CC)CCOc1ccc(Cc2ccccc2)cc1
Potency [1]: inactive | Potency [2]: inactive | outcome [3]: inactive | outcome [4]: inactive | Potency [5]: inactive | Potency [6]: inactive | Potency [7]: inactive | Potency [8]: inactive | Potency [9]: inactive | Potency [10]: inactive | Potency [11]: inactive | Potency [12]: inactive | Potency [13]: inactive | Potency [14]: inactive | Potency [15]: inactive | Potency [16]: inactive | Potency [17]: inactive | Potency [18]: inactive

C/C=C/C=C/COC(=O)C(C)C
Potency [1]: 68.6 µM (active) | Potency [2]: inactive | outcome [3]: inactive | outcome [4]: inactive | Potency [19]: inactive | Potency [6]: inactive | Potency [7]: inactive | Potency [8]: inactive | Potency [9]: inactive | Potency [10]: inactive | Potency [11]: inactive | Potency [20]: inactive | Potency [12]: inactive | Potency [15]: inactive | Potency [16]: inactive | Potency [17]: inactive | Potency [18]: inactive

O=C(O)c1cc(N=Nc2ccc([N+](=O)[O-])cc2)ccc1O
Potency [1]: inactive | Potency [2]: inactive | outcome [3]: inactive | outcome [4]: inactive | Potency [19]: inactive | Potency [5]: inactive | Potency [7]: inactive | Potency [10]: inactive | Potency [11]: inactive | Potency [20]: inactive | Potency [12]: inactive | Potency [15]: inactive | Potency [17]: inactive | Potency [18]: inactive

Cc1cccc(N(C)C(=S)Oc2ccc3c(c2)CCC3)c1
Potency [1]: inactive | Potency [2]: inactive | outcome [3]: inactive | outcome [4]: inactive | Potency [19]: inactive | Potency [5]: inactive | Potency [6]: inactive | Potency [8]: inactive | Potency [11]: inactive | Potency [20]: inactive | Potency [12]: inactive | Potency [13]: inactive | Potency [15]: inactive | Potency [16]: inactive | Potency [17]: inactive

OC[C@@H](O)[C@H](O)[C@@H](O)[C@@H](O)CO
Potency [1]: inactive | Potency [2]: inactive | outcome [3]: inactive | outcome [4]: inactive | Potency [19]: inactive | Potency [5]: inactive | Potency [6]: inactive | Potency [8]: inactive | Potency [9]: inactive | Potency [13]: inactive | Potency [14]: inactive | Potency [15]: inactive | Potency [16]: inactive | Potency [17]: inactive | Potency [18]: inactive

CCCC[P+](C)(CCCC)CCCC
Potency [1]: inactive | Potency [2]: inactive | outcome [3]: inactive | outcome [4]: inactive | Potency [19]: inactive | Potency [5]: inactive | Potency [6]: inactive | Potency [8]: inactive | Potency [11]: inactive | Potency [20]: inactive | Potency [12]: inactive | Potency [15]: inactive | Potency [16]: inactive | Potency [17]: inactive | Potency [18]: inactive

CCCCCCCC(=O)OCC
Potency [1]: inactive | Potency [2]: inactive | outcome [3]: inactive | outcome [4]: inactive | Potency [19]: inactive | Potency [5]: inactive | Potency [6]: inactive | Potency [8]: inactive | Potency [9]: inactive | Potency [10]: inactive | Potency [11]: inactive | Potency [20]: inactive | Potency [12]: inactive | Potency [13]: inactive | Potency [14]: inactive | Potency [15]: inactive | Potency [17]: inactive | Potency [18]: inactive

C[C@H](CCC(=O)NCC(=O)O)[C@H]1CC[C@H]2[C@@H]3[C@H](O)C[C@@H]4C[C@H](O)CC[C@]4(C)[C@H]3C[C@H](O)[C@]12C
Potency [1]: inactive | Potency [2]: inactive | outcome [3]: inactive | outcome [4]: inactive | Potency [19]: inactive | Potency [5]: inactive | Potency [6]: inactive | Potency [7]: inactive | Potency [9]: inactive | Potency [10]: inactive | Potency [11]: inactive | Potency [20]: inactive | Potency [12]: inactive | Potency [13]: inactive | Potency [14]: inactive | Potency [15]: inactive | Potency [17]: inactive | Potency [18]: inactive

Cn1c(=O)c2c(ncn2CC(O)CO)n(C)c1=O (stereo unspecified)
Potency [1]: inactive | Potency [2]: inactive | outcome [3]: inactive | outcome [4]: inactive | Potency [19]: inactive | Potency [6]: inactive | Potency [7]: inactive | Potency [8]: inactive | Potency [9]: inactive | Potency [13]: inactive | Potency [14]: inactive | Potency [15]: inactive | Potency [17]: inactive | Potency [18]: inactive

CCCCNS(=O)(=O)c1ccc(C)cc1
Potency [1]: inactive | Potency [2]: inactive | outcome [4]: inactive | Potency [19]: inactive | Potency [5]: inactive | Potency [6]: inactive | Potency [7]: inactive | Potency [8]: inactive | Potency [9]: inactive | Potency [10]: inactive | Potency [11]: inactive | Potency [20]: inactive | Potency [12]: inactive | Potency [13]: inactive | Potency [15]: inactive | Potency [16]: inactive | Potency [17]: inactive
